Measured values published in PubChem BioAssay (EPA / NIEHS).
Active and inactive are the calls of the source. Rule for the calls: active = hit-call score of the fitted dose curve at least 0.9, where 1 is the maximum; inactive = score below 0.9.

Tests used:
[1] = read-out: Interferon-gamma inducible Protein 10 (IP10), CXCL10 (gene 3627); assay: BSK_hDFCGF_IP10: BioMAP Diversity Plus: hDFCGF Assay for Interferon-gamma inducible Protein 10 (IP10) Biomarker Activity (AID 2283053); settings: primary human foreskin fibroblasts; actives raise or lower the signal
Procedure, shortened: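 Cells: human dermal foreskin fibroblasts. Exposure: 24 h post-dosing. Detection: IP-10 ELISA, with values expressed against DMSO controls and fitted in both directions.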

[2] = read-out: Urokinase-type plasminogen activator receptor (uPAR), PLAUR (gene 5329); assay: BSK_CASM3C_uPAR: BioMAP Diversity Plus: CASM3C Assay for Urokinase-type plasminogen activator receptor (uPAR) Biomarker Activity (AID 2283054); settings: primary human coronary artery smooth muscle cells; actives raise or lower the signal;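 note: cell-surface uPAR protein level quantified by ELISA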
[3] = read-out: Vascular cell adhesion molecule 1 (VCAM1), VCAM1 (gene 7412); assay: BSK_CASM3C_VCAM1: BioMAP Diversity Plus: CASM3C Assay for Vascular cell adhesion molecule 1 (VCAM1) Biomarker Activity (AID 2283055); settings: primary human coronary artery smooth muscle cells; actives raise or lower the signal;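 note: VCAM-1 protein level quantified by ELISA on the cells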
[4] = read-out: Collagen III, COL3A1 (gene 1281); assay: BSK_hDFCGF_CollagenIII: BioMAP Diversity Plus: hDFCGF Assay for Collagen III Biomarker Activity (AID 2283056); settings: primary human foreskin fibroblasts; actives raise or lower the signal
Procedure, shortened: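 ELISA read-out of collagen III from human skin fibroblast cultures sampled 24 h post-dosing. Values were derived by bidirectional fitting relative to the DMSO vehicle control.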

[5] = read-out: Epidermal growth factor receptor (EGFR), EGFR (gene 1956); assay: BSK_hDFCGF_EGFR: BioMAP Diversity Plus: hDFCGF Assay for Epidermal growth factor receptor (EGFR) Biomarker Activity (AID 2283057); settings: primary human foreskin fibroblasts; actives raise or lower the signal
Procedure, shortened: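 Dosing human primary skin fibroblasts, then measuring surface EGFR by ELISA at 24 h, gives the endpoint; gains and losses relative to DMSO were fitted in both directions.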

[6] = read-out: Interleukin-8 (IL8), CXCL8 (gene 3576); assay: BSK_hDFCGF_IL8: BioMAP Diversity Plus: hDFCGF Assay for Interleukin-8 (IL8) Biomarker Activity (AID 2283058); settings: primary human foreskin fibroblasts; actives raise or lower the signal
Procedure, shortened: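 Cells used are human skin primary fibroblasts. Chemical is added, cultures run 24 h, then IL-8 is quantified by ELISA, and gain or loss versus DMSO control is fitted in both directions.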

[7] = BSK_hDFCGF_Proliferation: Cell Proliferation Assessment in the BioMAP Diversity Plus: hDFCGF Assay (AID 2283059); settings: primary human foreskin fibroblasts;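 note: curves fitted for both rise and fall of signal versus DMSO baseline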
Procedure, shortened: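 This proliferation readout used SRB total-protein staining of human foreskin fibroblasts […], normalized to DMSO with bidirectional curve fitting.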

[8] = read-out: Macrophage colony-stimulating factor (MCSF), CSF1 (gene 1435); assay: BSK_hDFCGF_MCSF: BioMAP Diversity Plus: hDFCGF Assay for Macrophage colony-stimulating factor (MCSF) Biomarker Activity (AID 2283060); settings: primary human foreskin fibroblasts; actives raise or lower the signal
Procedure, shortened: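 Primary human foreskin fibroblasts dosed with chemical; 24 h later, M-CSF quantified by ELISA; curves fitted in both directions vs DMSO negative control.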

[9] = BSK_hDFCGF_SRB: Viability Assessment in the BioMAP Diversity Plus: hDFCGF Assay (AID 2283061); settings: primary human foreskin fibroblasts;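 note: cells exposed to compound for 24 h before the read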
Procedure, shortened: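 Readout is SRB absorbance at 560 nm, reflecting total protein in parallel cultures of human foreskin fibroblasts harvested 24 h after chemical dosing. Activity was fitted bidirectionally relative to DMSO.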

[10] = read-out: TIMP metallopeptidase inhibitor 1 (TIMP1), TIMP1 (gene 7076); assay: BSK_hDFCGF_TIMP1: BioMAP Diversity Plus: hDFCGF Assay for TIMP metallopeptidase inhibitor 1 (TIMP1) Biomarker Activity (AID 2283062); settings: primary human foreskin fibroblasts; actives raise or lower the signal
Procedure, shortened: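 Human skin fibroblasts (primary), hDFCGF system; compound exposure 24 h; TIMP-1 by ELISA; bidirectional fit vs DMSO negative control; overt cytotoxicity by SRB in parallel wells.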

Measured: AC50

CN(C[C@@H](CC[N+]12CCC(C3CCCCC3)(CC1)CC2)c1ccc(Cl)c(Cl)c1)C(=O)c1cc(C(F)(F)F)cc(C(F)(F)F)c1
active: [1] 6.46 µM | [2] 13 µM | [3] 14.3 µM | [4] 7.21 µM | [5] 5.37 µM | [6] 9.76 µM | [7] 5.55 µM | [8] 7.28 µM | [9] 5.86 µM | [10] 7.05 µM

CCCCOC(=O)c1ccc(O)cc1
active: [7] 20 µM
inactive: all other assays above

Cc1ccc(C(C)C)cc1
inactive: all assays above

O=c1[nH]sc2ccccc12
inactive: [5]
active: [1] 4.08 µM | [2] 11.3 µM | [3] 10.7 µM | [4] 20 µM | [6] 20 µM | [7] 0.281 µM | [8] 3.22 µM | [9] 7.21 µM | [10] 11.8 µM

CCCCCCCCCCCO
active: [1] 36.8 µM | [4] 31.6 µM | [6] 32.4 µM | [7] 20 µM | [8] 29.8 µM | [9] 30 µM
inactive: [2] | [3] | [5] | [10]

c1ccc(C[n+]2cccc3ccccc32)cc1
inactive: all assays above

CC(=O)N1CCN(c2ccc(OC[C@H]3CO[C@](Cn4ccnc4)(c4ccc(Cl)cc4Cl)O3)cc2)CC1
active: [1] 33.3 µM | [4] 14 µM | [6] 33.5 µM | [7] 20 µM | [9] 32.9 µM | [10] 35.4 µM
inactive: [2] | [3] | [5]

CC[C@H](NC(=O)c1cc(F)ccc1NS(=O)(=O)c1cccc2cccnc12)c1ccccc1
active: [4] 8.58 µM | [7] 21.5 µM
inactive: all other assays above

O=C(Nc1ccc(Cl)cc1)Nc1ccc(Cl)c(Cl)c1
inactive: [3] | [6] | [10]
active: [1] 0.148 µM | [2] 9.76 µM | [4] 0.148 µM | [5] 1 µM | [7] 0.477 µM | [8] 0.284 µM | [9] 0.138 µM

CCCCCCCC[Si](OCC)(OCC)OCC
active: [4] 20 µM | [7] 28.3 µM
not listed: [3]
inactive: all other assays above

c1ccc2n[nH]nc2c1
inactive: all assays above

CCO[Si](CCCNC(N)=O)(OCC)OCC
inactive: all assays above

O=C1c2ccccc2C(=O)N1CCc1noc(-c2ccc(CN3CCCCCC3)s2)n1
inactive: all assays above

CC(C)(C)c1csc(-c2cc3cc(OCc4ccccc4CC(=O)O)ccc3o2)n1
inactive: [2] | [5]
active: [1] 10.2 µM | [3] 15.4 µM | [4] 3.19 µM | [6] 18.4 µM | [7] 9.8 µM | [8] 13 µM | [9] 17.2 µM | [10] 15.5 µM

C[C@]12CC[C@@H]3c4ccc(O)cc4CC[C@H]3[C@@H]1CCC2=O
active: [7] 17.6 µM
inactive: all other assays above

Cc1cn([C@H]2C[C@H](N=[N+]=[N-])[C@@H](CO)O2)c(=O)[nH]c1=O
not listed: [5]
inactive: all other assays above

O=C=NCCCCCCN=C=O
inactive: all assays above

NCc1cccc(C2CCN(C(=O)c3ccc(C#Cc4ccccc4F)o3)CC2)c1
active: [1] 8.64 µM | [2] 30.7 µM | [3] 15.9 µM | [4] 5.12 µM | [5] 12.6 µM | [6] 11.9 µM | [7] 5.81 µM | [8] 7.78 µM | [9] 10.1 µM | [10] 11.8 µM

CN1C(=O)N(c2ccccc2Br)Cc2cnc(Nc3ccc4c(c3)OCC(CO)O4)nc21 (stereo not given)
active: [1] 21.3 µM | [2] 13.6 µM | [6] 16.1 µM | [7] 11.9 µM | [8] 20.4 µM | [9] 19 µM | [10] 6.79 µM
inactive: [3] | [4] | [5]

Clc1cc(Cl)c2c(c1)N=C1CCCCCN1C2
inactive: all assays above

CN(C)C(=O)C1(N2CCCCC2)CCN(CC[C@@]2(c3ccc(Cl)c(Cl)c3)CN(C(=O)c3ccccc3)CCO2)CC1
active: [1] 27.2 µM | [2] 24.4 µM | [3] 30 µM | [4] 25.4 µM | [5] 9.57 µM | [6] 33.7 µM | [7] 5.15 µM | [8] 20.8 µM | [9] 13.3 µM | [10] 24.8 µM

CC(O)CC(C)(C)O (stereo not given)
active: [7] 14.1 µM
inactive: all other assays above

CC1=CC(=O)/C(=C(/C)O)C(=O)O1
inactive: all assays above

CCN(Cc1cccnc1)C(=O)c1cccc(Cl)c1[C@]1(C)C(=O)N(Cc2ccc(OC)cc2OC)c2ccc(Cl)cc21
active: [1] 7.05 µM | [3] 5.43 µM | [5] 5.95 µM | [7] 5.1 µM | [8] 5.49 µM
inactive: [2] | [4] | [6] | [9] | [10]

CC(C)(c1cc(Br)c(O)c(Br)c1)c1cc(Br)c(O)c(Br)c1
inactive: [5]
active: [1] 6.23 µM | [2] 31.2 µM | [3] 29.3 µM | [4] 3.85 µM | [6] 11.5 µM | [7] 3.94 µM | [8] 7.47 µM | [9] 5.8 µM | [10] 6.42 µM

CN(C)c1ccc(C(=C2C=CC(=[N+](C)C)C=C2)c2ccc(N(C)C)cc2)cc1
active: [1] 4.07 µM | [2] 1.54 µM | [3] 8.39 µM | [4] 0.148 µM | [6] 6.66 µM | [7] 1.39 µM | [8] 1.77 µM | [9] 2 µM | [10] 1.95 µM
inactive: [5]

O=C(O)c1ccccc1-n1cc(C(=O)O)c(=O)c2cc(Nc3c(F)cc(F)cc3Cl)c(Cl)cc21
inactive: all assays above

Oc1ccc2ccccc2c1
inactive: all assays above

O=C1O[C@H]([C@@H](O)CO)C(O)=C1O
inactive: all assays above

O=c1c(-c2ccc(O)cc2)coc2cc(O)cc(O)c12
active: [1] 20 µM | [2] 29.6 µM | [3] 25.7 µM | [7] 11.7 µM | [9] 14.3 µM
inactive: [4] | [6] | [8] | [10]

CCCCCCCCCC(=O)O
inactive: all assays above

CCCC(=O)OCCC(C)C
inactive: all assays above

CCCCCCCCCCCCO
inactive: [2]
active: [1] 29.3 µM | [3] 31 µM | [4] 15.4 µM | [5] 19.8 µM | [6] 37.4 µM | [7] 26.5 µM | [8] 33.4 µM | [9] 30.6 µM | [10] 36.4 µM

c1ccc2ccccc2c1
inactive: all assays above

CC[C@@H]1C[C@H](N(Cc2cc(C(F)(F)F)cc(C(F)(F)F)c2)C(C)=O)c2cc(C(F)(F)F)ccc2N1C(=O)OC(C)C
active: [1] 1.22 µM
inactive: all other assays above

O=C(OCCCCCCOC(=O)c1ccccc1)c1ccccc1
not listed: [4]
inactive: all other assays above

COCC(C)OCC(C)OCC(C)O (stereo not given)
inactive: all assays above

CCCCCCCCCCCC[N+](C)(C)C
active: [1] 22.2 µM | [2] 19.9 µM | [3] 32.9 µM | [4] 2.57 µM | [6] 29.9 µM | [7] 8.97 µM | [8] 11.9 µM | [9] 18.4 µM
inactive: [5] | [10]
